Source: PubChem BioAssay
Values joined by “and” are separate entries in the source; they are usually repeats but may differ in a detail not shown here. Equal entries are not always repeated.

System: Wnt5a (protein binding on small-molecule microarray)
Assay: Wnt5a binders on small-molecule microarray, primary screen, biophysical, 635/667 nm fluorescence (AID 1142);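 further: fluorescence read at 667 nm with signal to noise per printed feature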
Settings: 635 nm fluorescence, higher = more signal

Row | Compound | composite z-score
1 | CCCNC(=O)OC[C@H]1O[C@H](CCON=C(C)CCN2CCc3nc(-c4ccccc4)c(-c4ccccc4)cc3C2)C=C[C@@H]1Oc1ccc(OC)cc1 | 0.156
2 | C=CC[C@@H](O)c1ccc(O)c(F)c1 | -0.54 and -0.38
3 | C=CCN(Cc1ccccc1)C(=O)C(c1cccs1)N(C(=O)/C=C\C(=O)O)c1c(Cl)cccc1CO (configuration not stated) | -0.835 and -0.796
4 | CC(C)[Si]1(C(C)C)OCc2cc(CCCc3cc4c(c(CCc5ccccc5)n3)[Si](C(C)C)(C(C)C)OC4)nc(CCc3ccccc3)c21 | 0.0898 and 0.0154
5 | COC(=O)[C@@]1(Cc2ccc(F)cc2)[C@H]2c3cc(C(=O)N4CCCC4)n(Cc4c(CO)[nH]cc(C)c4=O)c3C[C@H]2CN1C(=O)c1ccccc1 | 2.18 and 0.117
6 | C=CCN(C(=O)C1N(c2ccc(CCO)cc2)C(=O)C2C(C(=O)O)C3C=CC21O3)c1ccc(OC)cc1 (configuration not stated) | -0.416 and -0.717
7 | C=CCN(C(=O)C1N(CCOCCO)C(=O)C2C(C(=O)O)C3C=CC21O3)C(C)(C)C (configuration not stated) | -0.908 and -0.886
8 | CCOC(=O)c1ccc(NC(=O)O[C@H]2[C@H](OC(=O)Nc3ccccc3)[C@H](OC(=O)Nc3ccccc3)[C@@H](OC)O[C@@H]2CO)cc1 | 0.679 and 0.445
9 | CC(C)=NOCc1ccc(-c2cn([C@@H]3COC[C@H]3O)nn2)cc1 | 0.184
10 | C[C@@H]1CC[C@H]2C(=O)O[C@H](CN=[N+]=[N-])CN2[C@H]1c1ccc(Br)cc1 | -0.0328 and -0.216
11 | C=CCN1C(=O)[C@]2(O[C@H](CCn3cc(CCO)nn3)[C@@H]([Si](C)(C)c3ccc(OC)cc3)[C@@H]2C)c2cc(N3C(=O)c4cccc5cccc3c45)ccc21 | 0.684 and 0.279
12 | CC(CO)N1C(=O)[C@@H]2C3C(=O)OCCC=C[C@H]3OC23C=CCN(Cc2ccccc2)C(=O)[C@@H]13 (some centres not stated) | -0.238 and -0.381
13 | C=CCN(C(=O)C1N(c2c(Cl)cccc2CO)C(=O)C2C(C(=O)O)C3C=CC21O3)C(C)(C)C (configuration not stated) | -0.948 and -0.619
14 | O=C1C[C@]2(c3ccc([N+](=O)[O-])cc3)C(=O)N(Cc3ccccc3)c3cc(CO)ccc3[C@H]2N1C1CCCCC1 | 0.0771 and 0.551
15 | C[C@@H](ON=C1[C@H]2CCn3c(=O)n(-c4ccccc4)c(=O)n3[C@H]2[C@H](O)[C@@H]2O[C@H]12)c1cn([C@H](CO)Cc2ccccc2)nn1 | -0.174
16 | C=CCN(CCCC)C(=O)C1N(C(C)(C)CO)C(=O)C2C(C(=O)O)C3C=CC21O3 (configuration not stated) | -1.3 and -0.176
17 | COC(=O)[C@@]1(Cc2ccccc2)[C@H]2c3cc(C(=O)N(C)C)n(C[C@H](O)CO)c3C[C@H]2CN1C(=O)c1ccccc1 | -0.19 and 0.0986
18 | C[C@@H]1CN2[C@@H](CC[C@@H](C)[C@@H]2c2ccc(Br)cc2)C(=O)O1 | -0.174 and -0.0451
19 | COC(=O)C1=C(C)N(Cc2ccccc2)[C@]23O[C@](C(=O)OC)(C(=O)N2[C@@H]1c1ccccc1)[C@@H](C(=O)OC)[C@H]3C(=O)OC | -0.13 and 0.206
20 | C=CCN(Cc1ccccc1)C(=O)C1N(c2ccc(CCO)cc2)C(=O)C2C(C(=O)O)C3C=CC21O3 (configuration not stated) | -0.588 and -0.549
21 | CCOC(=O)C[C@H]1[C@H](OC(=O)c2ccccc2-c2ccccc2)[C@@H](NC(=O)Cc2ccc(OC)cc2)c2cc(OCCCO)ccc2N1C(=O)c1ccc2ccccc2n1 | 0.0561 and 0.261
22 | CC(C)CCN1CCc2nc(-c3ccccc3)c3c(c2C1)CO[C@@H](C)C3 | 0.0842
23 | CCOC(=O)[C@@H]1CC=C2CC1C(=O)N1CCC[C@@H]1[C@H]2O[Si](C)(C)C(C)(C)C (some centres not stated) | -0.12 and -0.752
24 | COC(=O)[C@@]1(Cc2ccc(OC)cc2)[C@H]2c3cc(C(=O)N(C)C)n(Cc4ccc(O)c(OC)c4)c3C[C@H]2CN1C(=O)c1ccccc1 | 0.0905 and 0.294
25 | CO[C@H]1COC(=O)CC=C[C@H](C)[C@H](OC)COC(=O)[C@@H](C)COC(=O)CC=C[C@@H]1C | -0.051 and -0.105
26 | CCOC(=O)C[C@H]1[C@H](OC(=O)c2ccccc2-c2ccccc2)[C@@H](NC(=O)c2ccccc2)c2cc(OCCCO)ccc2N1C(=O)c1ccc2ccccc2n1 | 0.103 and 0.147
27 | C=CCN(CCCC)C(=O)C1N(c2c(Cl)cccc2CO)C(=O)C2C(C(=O)O)C3C=CC21O3 (configuration not stated) | -0.77 and -0.986
